FBW7 activator = human FBW7 E3 ligase activation, primary screen; Q969H0; AlphaScreen FBW7–phospho-cyclin E peptide binding, activator screen; normalized activity (activation), % at 26.1 µM; 0.13% of 650,000 active; AID 1259310; in the data active = normalized activity above about 1.9%;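 also: purified mutant Fbw7 with reduced substrate affinity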
TEAD-YAP block = TEAD-YAP interaction inhibition. HEK-TIYL cells, TEAD-Gal4/YAP UAS-luciferase luminescence. inhibition, % at 9.12 µM. 1.4% of 640,000 active. AID 1259422; in the data active = inhibition above about 32%;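 also: 0% = median of test compound wells and 100% = reference inhibitor wells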
MITF inh = blocks human microphthalmia-associated transcription factor; inhibition, % at 2.6 µM; O75030; AID 1259374; 0.91% of 650,000 active; AlphaScreen MITF homodimerization, bead proximity signal; in the data active = inhibition above about 50%;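 also: 0% = vehicle wells with protein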
Target sequence (O75030 whole entry, looked up): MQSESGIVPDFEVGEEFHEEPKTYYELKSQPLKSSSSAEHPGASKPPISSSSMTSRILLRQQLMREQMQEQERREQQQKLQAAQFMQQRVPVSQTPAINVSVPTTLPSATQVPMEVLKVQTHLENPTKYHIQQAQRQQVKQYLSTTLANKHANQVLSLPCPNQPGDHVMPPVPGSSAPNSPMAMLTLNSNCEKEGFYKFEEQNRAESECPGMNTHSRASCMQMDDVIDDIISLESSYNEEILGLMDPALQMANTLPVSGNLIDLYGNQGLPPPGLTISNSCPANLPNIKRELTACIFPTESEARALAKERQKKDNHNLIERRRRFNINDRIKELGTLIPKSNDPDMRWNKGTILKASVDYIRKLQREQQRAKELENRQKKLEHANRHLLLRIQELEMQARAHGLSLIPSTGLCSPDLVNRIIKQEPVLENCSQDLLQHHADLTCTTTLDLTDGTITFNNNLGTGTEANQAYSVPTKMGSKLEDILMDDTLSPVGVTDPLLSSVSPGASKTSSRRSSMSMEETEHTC
GPR151 activ = human GPR151 activation; Q8TDV0; PathHunter beta-arrestin GPR151 cells, luminescence; activation, % at 11.2 µM; 1% of 650,000 active; AID 1508602; in the data active = activation above about 4.9%;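 also: 0% = median of compound wells and 100% = cells with positive control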
GPR151 confirm = confirmation of human GPR151 activators; 6,700 tested, under 10 active; GPR151 PathHunter beta-arrestin cells, luminescence, 90 min; % of EA-reagent control over plate median; shares compounds with GPR151 activ; activation, % at 11.2 µM;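 active = mean percent activation across replicates above the confirmation screen cutoff of 4.91%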
GPR119 counter = activates human GPR119 in a GPR151 counter-screen. shares compounds with GPR151 activ. GPR119 PathHunter beta-arrestin cells, luminescence, 90 min; 0 = compound-well median, 100 = enzyme-acceptor control. activation, % at 11.2 µM. 0.3% of 6,700 active. AID 1508611;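 active = mean percent activation in the counterscreen above 29.09%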;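 also: counterscreen on off-target GPR119 to flag nonselective hits from the GPR151 activator screen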
An asterisk follows results filed as active; nt = not tested or not shown; ! = a repeat was not active. The list is not random: actives were taken first. Their share in the collection is about 3.4%.

SMILES	FBW7 activator	TEAD-YAP block	MITF inh	GPR151 activ	GPR151 confirm	GPR119 counter
O=[N+]([O-])c1ccc(Cc2nnc(-c3ccc(F)cc3)o2)cc1	0.5	-35.6	21.1	-0.5	nt	nt
CS(=O)(=O)C1=NN2C(=N)/C(=C\c3ccc(Br)cc3)C(=O)N=C2S1	0.1	-17.4	2.4	-1.8	nt	nt
Cc1ccc(CN(Cc2ccco2)C(=S)Nc2c(C)cccc2C)cc1	0.0	-17.3	-2.3	-1.1	nt	nt
Cc1ccc(C(=O)Nc2ccc(NC(=O)c3ccccc3N)cc2)cc1	1.2	-8.0	-0.9	5.3*	1.4	12.2
O=C(c1ccc(S(=O)(=O)c2ccc(Br)cc2)c([N+](=O)[O-])c1)N1CCN(c2ccc(F)cc2)CC1	0.0	11.2	-11.5	0.7	nt	nt
CCOc1ccccc1NC(=O)C1CC(=O)N(c2ccc(C)cc2)C1 (stereo unspecified)	0.0	7.0	-0.6	-1.0	nt	nt
COc1ccc([N+](=O)[O-])cc1N=Cc1cccc([N+](=O)[O-])c1	0.0	-3.3	3.7	-1.3	nt	nt
Cc1ccc(C)c(CSc2nc3nc(C)c(Cc4c(F)cccc4Cl)c(C)n3n2)c1	0.1	2.8	2.4	6.3*	0.0	11.1
CC(C)C(=O)NC(N1CCOCC1)C(Cl)(Cl)Cl (stereo unspecified)	0.2	-6.5	19.3	0.6	nt	nt
COC(=O)c1nnn(-c2nonc2N)c1C(=O)OC	-0.6	0.2	1.6	6.0*	-0.9	-8.1
Cc1ccc(-c2nnc(SCC(=O)Nc3ccccc3N3CCOCC3)o2)cc1	0.1	-6.2	11.9	5.1*	0.4	2.2
CCOCCCNCC(=O)Nc1ccc(N2CCCC2)cc1	0.1	-51.1	12.7	1.5	nt	nt
CCc1cc2c(cc3c(=O)n(CC(=O)NCc4ccccc4Br)ncn32)s1	0.5	5.6	-8.0	6.4*	2.6	11.4
O=C(Nc1ccc(Cl)c(C(F)(F)F)c1)c1ccc2c(=O)n(Cc3cccc(Br)c3)c(=S)[nH]c2c1	-0.1	-0.1	19.1	6.2*	-0.7	-3.4
Oc1ccc(-c2nc(-c3cccc(C(F)(F)F)c3)c(-c3ccccc3)[nH]2)cc1	0.2	11.6	6.7	5.8*	-0.3	-3.9
COc1ccc(OC)c(CCNC(=O)Cn2cc3c(n2)CCCC3)c1	0.1	-8.3	7.4	0.0	nt	nt
CC(=O)NC1=NC(=O)/C(=C/c2ccc(-c3ccc(C)c(Cl)c3)o2)S1	0.0	-1.0	-6.3	5.3*	0.6	7.5
COc1cc(/C=C2\SC(=O)N(CC(=O)c3ccccc3)C2=O)ccc1O	0.0	12.8	-7.6	-1.1	nt	nt
COc1ccc(-c2csc(/C(C#N)=C/Nc3ccc(C(N)=O)cc3)n2)cc1OC	0.1	0.4	-9.3	0.8	nt	nt
O=C(Cc1ccc(Cl)cc1)Nc1ccc(C(=O)Nc2ccccc2C(=O)O)cc1	-0.3	0.6	3.0	1.3	nt	nt
CC1=C/C(=N/Nc2nc3ccccc3[nH]2)CC(C)(C)C1	-0.7	-22.1	10.4	1.2	nt	nt
CC(=O)c1ccc(OCC(=O)Nc2ccccc2)cc1	0.0	-39.4	10.4	5.8*	-1.6	-15.7
CC(=O)Nc1ccc(S(=O)(=O)NCCNc2ccc(Cl)cc2[N+](=O)[O-])cc1	-0.1	-1.6	13.9	0.8	nt	nt
Cc1ccc2cc(N)ccc2n1	0.0	-4.6	5.5	-0.1	nt	nt
Cc1ccc(NC(=O)CSc2nc3c(c(=O)n2C)SCC3)c(C)c1	0.0	24.7	4.7	7.4*	0.2	6.0
SMILES	FBW7 activator	TEAD-YAP block	MITF inh	GPR151 activ	GPR151 confirm	GPR119 counter
CC1Cc2ccccc2N1C(=O)CNCCN(C)C (stereo unspecified)	-0.2	-6.7	-3.1	-0.3	nt	nt
COCCN(Cc1cccc(Cl)c1)C(=O)c1nc2ccc(-c3cn[nH]c3)cc2s1	-0.2	-31.2	1.6	6.2*	-0.3	-6.7
Oc1ccc(Nc2ncnc3ccc(I)cc23)cc1	0.0	15.8	8.4	8.2*	2.2	8.0
Cc1ccc(-n2cnc3cc(C(=O)NCc4ccc(F)cc4)ccc32)cc1Cl	-0.2	-2.1	0.1	5.9*	0.1	-11.6
O=C(Cn1ccc(=O)[nH]c1=O)OCc1cnc(-c2ccccc2)o1	0.1	0.9	14.1	0.7	nt	nt
Cc1ccc(OCCN2CCOCC2)c(Cl)c1	-0.1	-4.2	-7.2	1.7	nt	nt
CC(=O)N1CCC2(CC1)Oc1ccccc1C1CC(c3ccccc3)=NN12 (stereo unspecified)	0.5	-16.8	8.8	0.8	nt	nt
COc1ccccc1CNC(=O)c1oc2ccc(S(=O)(=O)N3CCOCC3)cc2c1C	0.0	-13.2	-0.3	-0.1	nt	nt
Cc1c(C(=O)Nc2ccc3oc(-c4ccncc4)nc3c2)cccc1[N+](=O)[O-]	0.2	0.7	10.7	-1.6	nt	nt
Cc1csc(NC(=O)CSc2nc(C3CC3)nc3sc(C)c(C)c23)n1	0.0	-17.5	9.0	6.3*	0.8	7.4
c1ccc(CN2CCC(Nc3ncnc4nc(Nc5ccc(N6CCOCC6)cc5)[nH]c34)CC2)cc1	-0.3	2.9	9.0	0.1	nt	nt
Cc1ccccc1CSCCNS(=O)(=O)c1ccccc1[N+](=O)[O-]	-0.4	0.1	-7.2	5.9*	0.5	-5.2
C=CCn1c(SCC(=O)Nc2sc3c(c2C(=O)OCC)CCCCC3)nc2sc(-c3ccccc3)cc2c1=O	-0.2	-2.7	-3.6	6.3*	0.5	18.1
CN(CC1COCCO1)C(=O)c1cc(COc2c(F)cccc2F)on1 (stereo unspecified)	0.0	-8.7	5.8	16.2*	-0.2	2.2
COc1ccc(C(=O)Nc2ccc3oc4ccc(NC(=O)c5ccc(OC)cc5)cc4c(=O)c3c2)cc1	0.0	-0.4	9.0	0.0	nt	nt
CC(C)OP(=O)(OC(C)C)/C(=N/NC(=O)c1ccccc1)NO	0.1	-5.5	-11.1	0.9	nt	nt
O=C1C=C(NCc2ccc(Cl)cc2)CC(c2ccco2)C1 (stereo unspecified)	0.3	16.3	11.3	-0.7	nt	nt
CN1C(=O)C(C)(C)c2cc(S(=O)(=O)N3CCN(c4ccccc4F)CC3)ccc21	-0.3	-9.0	1.3	5.1*	0.3	4.5
COc1ccc(Cc2nnc(Nc3cc(Cl)ccc3C)[nH]c2=O)cc1	0.1	-2.6	13.2	5.0*	0.0	14.3
Cc1cc2nnc(SCC(=O)N3CCC(C)CC3)n2c(N)n1	0.2	-6.8	2.9	4.9*	0.6	-1.0
Cc1nc2ccccn2c1-c1csc(Nc2ccc(S(N)(=O)=O)cc2)n1	0.0	-2.7	5.0	0.2	nt	nt
O=C(CN1C(=O)C2C3CCC(C3)C2C1=O)Nc1ccc(-c2ccccc2)cc1 (stereo unspecified)	-0.2	1.2	0.7	-0.6	nt	nt
COC(=O)c1ccc2c(=O)n(Cc3ccco3)c(SCC(=O)Nc3ccc(C)cc3)nc2c1	-0.1	-0.1	13.7	0.3	nt	nt
O=C(CN1C(=O)COc2ccccc21)Nc1cccc(F)c1	-0.1	-6.7	10.5	5.2*	0.2	8.5
